Drawing on PubChem BioAssay (EPA / NIEHS), this text covers outcome and AC50 for 40 compounds.

The source made the active and inactive calls. How the source made its calls: active means hit-call score of the fitted dose curve at least 0.9, where 1 is the maximum; inactive means score below 0.9.

Read-out in the experiment: MYC, MYC (gene 4609)
In words: LTEA_HepaRG_MYC: Life Technologies and Expression Analysis (LTEA) Assay for MYC using HepaRG (AID 2283518). Conditions: mRNA level, 48 h; actives raise or lower the signal. The procedure: LTEA_HepaRG is a cell based, multiplexed-readout assay that uses HepaRG, a human liver cell line, with measurements taken at 48 hours after chemical dosing on a 96-well plate.LTEA_HepaRG_MYC is one of 102 assay component(s) measured in the LTEA HepaRG cell culture assay. It is a marker of Cell proliferation, survival, death.Data from the assay component LTEA_HepaRG_MYC was analyzed into 1 endpoint. This assay endpoint, LTEA_HepaRG_MYC, was analyzed with bidirectional fitting relative to DMSO as the negative control and baseline of activity. Using a type of inducible reporter, measures of mRNA induction for gain or loss-of-signal activity can be used to understand regulation of transcription factor activity. To generalize the intended target to other relatable targets, this assay endpoint is annotated to the dna binding intended target family, where the subfamily is basic helix-loop-helix leucine zipper.
A total of 1060 chemcials from the ToxCast library were tested in eight-point concentration-response experiments. Cell culture and cytotoxicity assays were conducted at Thermo Fisher Scientific's Custom Services facility (Madison, WI). A single lot of human HepaRG cells (Thermo Fisher Scientific, Frederick, MD) was used for the cell culture experiments. 96-well format collagen type I coated plates of human HepaRG cells were prepared using established methods. Briefly, cryopreserved HepaRG cells were thawed, plated at a density of approximately 100,000 cells/well in HepaRG Thaw, Plate, and General Purpose media (HPRG770, Thermo Fisher Scientific), and incubated for 48 hours. 0.5% DMSO was selected as vehicle control to balance the requisite need of DMSO in HepaRG cultures to maintain differentiation (for example, baseline metabolism, proportions of hepatocytes vs. cholangiocytes), while enabling further hepatic receptor pathway activation (for example, PXR and CAR) in response to chemical exposure. 48 hours after plating, the culture medium was replaced with HepaRG Serum-Free Incudtion Media. Cells were exposed to each test chemical in duplicate and maintained in CO2 incubators for another 48 hours. Chemical plates were thawed to room temperature and 200x concentrations of treatment groups were prepared. 8-point conentration-reponse curves were made with the highest exposure at 100 uM, followed by half-log dilutions, all in 0.5% DMSO. Each test plate contained variouse controls, induction positive controls (1mM phenobarbital), cytotoxicity positive controls ([…] aflatoxin B1), vehicle controls (0.5% DMSO), and total lysis controls (0.5% DMSO). Cell morphology images were taken using an Essen IncuCyte FLR automated microscope, with six 96-well plates imaged in about 24 minutes. Images were captured and exported and JPEG files. Spent culture media was transfered to black-well plates for the LDH assay, and remaining media was sorted at -80 C for later use. Cells were treated with RLT buffer and frozen until shipped for gene expression analysis. Total RNA was isolated from the cell suspension in 75 uL of Buffer RLT (Qiagen, Germantown, MD 20874) by Quintiles/Expression Analysis (Durham, NC) using a custom isolation procedure. Total RNA from each plate well was transferred to a preamplification plate. Fluidigm's 96.96 Dynamic ArrayTM (Fluidigm, Amsterdam, the Netherlands) technology was used for gene expression analyses by quantitative reverse transcription polymerase chain reaction (qRT-PCR, performed by Quintiles/Expression Analysis, Durham, NC)89. Standard TaqManTM Assays (Applied Biosystems/ThermoFisher Scientific, Foster City, CA) were used to assess the expression of 93 genes selected based on their selectivity and sensitivity to important hepatic receptors known to be modulated by environmental chemicals; importance in human hepatocyte functionality; and hepatotoxicity. […]
`O=C(O)c1ccccc1-n1cc(C(=O)O)c(=O)c2cc(Nc3c(F)cc(F)cc3Cl)c(Cl)cc21`: the outcome was inactive.

Turning to `Oc1ccccc1`, the result was inactive.

Turning to `Cc1cc2c(cc1C(F)(F)F)N(C(=O)Nc1ccc(Oc3cccnc3C)nc1)CC2`, the outcome was inactive.

As for `Cc1c2ccccc2c(C)c2c1ccc1ccccc12`, the AC50 is 63.7 µM (active).

Take `CCCCCCCCCCCC[N+](C)(C)C`: the AC50 is 75.8 µM (active).

`CC1=CC(=O)/C(=C(/C)O)C(=O)O1`: the call was inactive.

Consider `CC(C)(C)c1csc(-c2cc3cc(OCc4ccccc4CC(=O)O)ccc3o2)n1`, for which the AC50 was 32 µM (active).

As for `CCOC(=O)O[C@H](C)OC(=O)c1ccc2c(c1)cc(C(=O)NC1CCN(C(C)C)CC1)n2Cc1cc(-c2ccc(Cl)s2)on1`, the compound was called inactive.

Regarding `COc1ccc2cc(S(=O)(=O)N[C@H](CC(=O)N[C@H](Cc3ccc(CN4[C@H](C)CCC[C@@H]4C)cc3)C(=O)N(C)C(C)C)c3ccc4c(c3)OCO4)ccc2c1`, the AC50 was 24.7 µM (active).

Turning to `CC(=O)N1CCN(c2ccc(OC[C@H]3CO[C@](Cn4ccnc4)(c4ccc(Cl)cc4Cl)O3)cc2)CC1`, the AC50 is 15.4 µM (active).

On to `CCO[Si](CCCNC(N)=O)(OCC)OCC`, for which the call was inactive.

As for `NC(=O)c1nc(-c2cccc(-c3cc(F)ccc3OCC(F)(F)C(F)(F)F)c2)n[nH]1`, the outcome was inactive.

`CCCCCCCCCC(=O)O`: the compound was called inactive.

Consider `O=C(O)Cc1cc(I)c(Oc2ccc(O)c(I)c2)c(I)c1`, for which the AC50 is 91.3 µM (active).

Take `CCCOC(=O)c1cc(O)c(O)c(O)c1`: the result was inactive.

Regarding `CCN(Cc1cccc(S(=O)(=O)O)c1)c1ccc(C(=C2C=CC(=[N+](CC)Cc3cccc(S(=O)(=O)O)c3)C=C2)c2ccccc2S(=O)(=O)[O-])cc1`, the compound was called inactive.

As to `CO[C@H]1/C=C/O[C@@]2(C)Oc3c(C)c(O)c4c(O)c(c(/C=N/N5CCN(C)CC5)c(O)c4c3C2=O)NC(=O)/C(C)=C\C=C\[C@H](C)[C@H](O)[C@@H](C)[C@@H](O)[C@@H](C)[C@H](OC(C)=O)[C@@H]1C`, the result was inactive.

Take `CC(C)(O)c1ccc(CNC(=O)c2cccnc2Oc2ccc3nonc3c2)cc1`: the result was inactive.

For `CN(C)C(=O)C1(N2CCCCC2)CCN(CC[C@@]2(c3ccc(Cl)c(Cl)c3)CN(C(=O)c3ccccc3)CCO2)CC1`, the AC50 is 21.4 µM (active).

With `CC(C)(c1cc(Br)c(O)c(Br)c1)c1cc(Br)c(O)c(Br)c1`, the AC50 was 89.5 µM (active).

As for `CCCCOC(=O)c1ccc(O)cc1`, the call was inactive.

With `CCCCCCCCOc1ccc(C(=O)c2ccccc2)c(O)c1`, the outcome was inactive.

As to `Clc1cc(Cl)c2c(c1)N=C1CCCCCN1C2`, the result was inactive.

In the case of `C[C@]12CC[C@@H]3c4ccc(O)cc4CC[C@H]3[C@@H]1CC[C@H]2O`, the call was inactive.

Take `OCCO`: the result was inactive.

For the compound `CN(C)c1ccc(C(=C2C=CC(=[N+](C)C)C=C2)c2ccc(N(C)C)cc2)cc1`, the AC50 is 12 µM (active).

Turning to `c1ccc2ccccc2c1`, the result was inactive.

For `c1ccc(C[n+]2cccc3ccccc32)cc1`, the concentration at half-maximal activity (AC50) was 34.6 µM (active).

Turning to `CCCCCCCC[Si](OCC)(OCC)OCC`, the compound was classed as inactive.

Take `O=C(Nc1ccc(Cl)cc1)Nc1ccc(Cl)c(Cl)c1`: the AC50 was 28.6 µM (active).

With `O=CCCCC=O`, the outcome was inactive.

Regarding `Cc1oc2c(NC(=O)c3c(Cl)cccc3Cl)cccc2c1C(C)(C)O`, the AC50 is 50 µM (active).

Consider `Oc1ccc2ccccc2c1`, for which the compound was called inactive.

As to `O=C(OCCCCCCOC(=O)c1ccccc1)c1ccccc1`, the call was inactive.

`CCCCCc1ccc(N)cc1`: the outcome was inactive.

As to `Clc1ccccc1C(c1ccccc1)(c1ccccc1)n1ccnc1`, the AC50 is 20.5 µM (active).

For the compound `CCCCOC(=O)CC(CC(=O)OCCCC)(OC(C)=O)C(=O)OCCCC`, the call was inactive.

Regarding `O=c1[nH]sc2ccccc12`, the result was inactive.

Turning to `CCN(Cc1cccnc1)C(=O)c1cccc(Cl)c1[C@]1(C)C(=O)N(Cc2ccc(OC)cc2OC)c2ccc(Cl)cc21`, the AC50 is 25.3 µM (active).

On to `CN1C(=O)CC[C@H]1c1cccnc1`, for which the result was inactive.
